Columns and labels:
Test in all cases: DAPPL (digital affinity profiling via proximity ligation, sequencing); 10 mM Tris-HCl pH 7.5, 50 mM NaCl, 1 mM DTT, 4% glycerol, room temperature, 30 min; GST-TFs on glutathione beads, 16-mer random dsDNA library, 0.1% formaldehyde crosslink after washing; high values mean tight binding
ETV5 = ETV5 (Homo sapiens, UniProt P41161 1-510); conditions: protein: recombinant; tags: N-terminal GST; dsDNA, one strand shown
Method in brief: (§1)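 GST fusions of human transcription factors were expressed in yeast and captured with glutathione beads. Once given DNA barcodes and pooled alongside a tag-only sample, they were incubated for 30 min at room temperature with 200 nmole of a random double-stranded 16-mer DNA library in Tris/NaCl/DTT/glycerol buffer, then washed, crosslinked (0.1% formaldehyde), proximity-ligated, PCR-amplified and sequenced on an Illumina NextSeq500. The binding signal of each hexamer is its read frequency for a factor divided by its frequency for the tag-only sample.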

HSF1 = HSF1 (Homo sapiens, UniProt Q00613 1-529); conditions: protein: recombinant; tags: N-terminal GST; chain copies: 3; dsDNA, one strand shown
Method in brief: as §1

SPIC = molecular target: T1, SPIC (Homo sapiens, UniProt Q8N5J4 1-248); conditions: protein: recombinant; tags: N-terminal GST; dsDNA, one strand shown
T1 sequence: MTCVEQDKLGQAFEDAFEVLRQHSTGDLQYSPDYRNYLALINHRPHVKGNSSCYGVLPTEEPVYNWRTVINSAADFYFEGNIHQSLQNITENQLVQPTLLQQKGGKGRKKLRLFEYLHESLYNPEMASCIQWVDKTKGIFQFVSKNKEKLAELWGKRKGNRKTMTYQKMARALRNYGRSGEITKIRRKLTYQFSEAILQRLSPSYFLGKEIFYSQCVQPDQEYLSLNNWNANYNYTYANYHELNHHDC
Method in brief: as §1

ELF4 = ELF4 (Homo sapiens, UniProt Q99607 1-663); conditions: protein: recombinant; tags: N-terminal GST; dsDNA, one strand shown
Method in brief: as §1

ELK4 = molecular target: T2, ELK4 (Homo sapiens, UniProt P28324-2 1-405); conditions: protein: recombinant; tags: N-terminal GST; dsDNA, one strand shown
T2 sequence: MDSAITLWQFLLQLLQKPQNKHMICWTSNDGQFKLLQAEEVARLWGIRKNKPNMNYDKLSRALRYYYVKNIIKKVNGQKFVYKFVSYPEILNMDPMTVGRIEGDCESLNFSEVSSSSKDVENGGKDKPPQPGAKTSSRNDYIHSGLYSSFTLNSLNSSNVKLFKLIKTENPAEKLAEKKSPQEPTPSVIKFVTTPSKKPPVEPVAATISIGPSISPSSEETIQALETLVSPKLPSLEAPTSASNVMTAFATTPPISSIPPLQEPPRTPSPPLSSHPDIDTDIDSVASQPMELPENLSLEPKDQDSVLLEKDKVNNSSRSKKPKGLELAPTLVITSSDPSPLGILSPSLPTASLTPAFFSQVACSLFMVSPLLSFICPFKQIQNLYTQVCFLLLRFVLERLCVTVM
Method in brief: as §1

ELF3 = molecular target: T3, ELF3 (Homo sapiens, UniProt P78545 1-371); conditions: protein: recombinant; tags: N-terminal GST; dsDNA, one strand shown
T3 sequence: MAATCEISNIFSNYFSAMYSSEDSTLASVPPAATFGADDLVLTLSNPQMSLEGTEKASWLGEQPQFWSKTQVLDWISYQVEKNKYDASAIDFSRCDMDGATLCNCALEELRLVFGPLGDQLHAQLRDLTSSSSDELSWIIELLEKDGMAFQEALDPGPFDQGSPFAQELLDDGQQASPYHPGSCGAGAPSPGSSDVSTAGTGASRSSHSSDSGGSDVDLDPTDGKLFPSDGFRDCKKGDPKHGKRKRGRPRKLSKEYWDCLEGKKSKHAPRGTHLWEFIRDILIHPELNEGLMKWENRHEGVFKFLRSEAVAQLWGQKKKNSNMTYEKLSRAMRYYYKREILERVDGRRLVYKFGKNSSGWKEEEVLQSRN
Method in brief: as §1

CRX = CRX (Homo sapiens, UniProt O43186 1-299); conditions: protein: recombinant; tags: N-terminal GST; dsDNA, one strand shown
Method in brief: as §1

ETV1 = ETV1 (Homo sapiens, UniProt P50549 1-477); conditions: protein: recombinant; tags: N-terminal GST; dsDNA, one strand shown
Method in brief: as §1

ETV3L = molecular target: T4, ETV3L (Homo sapiens, UniProt Q6ZN32 1-361); conditions: protein: recombinant; tags: N-terminal GST; dsDNA, one strand shown
T4 sequence: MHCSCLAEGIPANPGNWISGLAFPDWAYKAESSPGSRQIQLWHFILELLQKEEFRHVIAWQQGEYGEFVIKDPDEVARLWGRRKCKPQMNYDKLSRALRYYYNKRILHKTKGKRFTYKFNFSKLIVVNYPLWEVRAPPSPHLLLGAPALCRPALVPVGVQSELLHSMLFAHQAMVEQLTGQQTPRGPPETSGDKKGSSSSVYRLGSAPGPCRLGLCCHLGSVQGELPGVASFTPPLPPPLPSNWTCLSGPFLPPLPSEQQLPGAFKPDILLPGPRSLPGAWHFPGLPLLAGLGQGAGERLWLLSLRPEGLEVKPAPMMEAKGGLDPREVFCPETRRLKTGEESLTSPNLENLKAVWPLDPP
Method in brief: as §1

ETS2 = molecular target: T5, ETS2 (Homo sapiens, UniProt P15036 1-469); conditions: protein: recombinant; tags: N-terminal GST; dsDNA, one strand shown
T5 sequence: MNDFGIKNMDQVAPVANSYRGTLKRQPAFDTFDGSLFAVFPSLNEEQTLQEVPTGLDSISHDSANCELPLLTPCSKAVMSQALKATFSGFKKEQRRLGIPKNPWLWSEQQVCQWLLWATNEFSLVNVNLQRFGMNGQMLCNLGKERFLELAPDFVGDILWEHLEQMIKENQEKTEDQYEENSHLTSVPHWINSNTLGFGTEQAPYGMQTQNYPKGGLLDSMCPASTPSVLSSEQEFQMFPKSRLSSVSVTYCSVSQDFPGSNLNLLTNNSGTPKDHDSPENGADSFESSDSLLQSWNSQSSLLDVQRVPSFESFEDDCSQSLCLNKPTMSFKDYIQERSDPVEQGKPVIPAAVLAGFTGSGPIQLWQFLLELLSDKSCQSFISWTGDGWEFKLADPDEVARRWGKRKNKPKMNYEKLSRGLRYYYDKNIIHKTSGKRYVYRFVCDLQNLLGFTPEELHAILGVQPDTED
Method in brief: as §1

ETV7 = molecular target: T6, ETV7 (Homo sapiens, UniProt Q9Y603 1-341); conditions: protein: recombinant; tags: N-terminal GST; dsDNA, one strand shown
T6 sequence: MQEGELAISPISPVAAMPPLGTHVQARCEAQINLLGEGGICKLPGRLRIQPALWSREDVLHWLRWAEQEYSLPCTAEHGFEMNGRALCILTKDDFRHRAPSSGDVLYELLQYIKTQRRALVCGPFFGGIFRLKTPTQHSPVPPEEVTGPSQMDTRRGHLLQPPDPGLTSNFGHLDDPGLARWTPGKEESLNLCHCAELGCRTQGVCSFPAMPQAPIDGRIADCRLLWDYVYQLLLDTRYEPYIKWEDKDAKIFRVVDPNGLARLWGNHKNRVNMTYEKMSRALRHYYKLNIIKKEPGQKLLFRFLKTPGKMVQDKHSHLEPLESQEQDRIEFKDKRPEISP
Method in brief: as §1

ELF5 = molecular target: T7, ELF5 (Homo sapiens, UniProt Q9UKW6-2 1-255); conditions: protein: recombinant; tags: N-terminal GST; dsDNA, one strand shown
T7 sequence: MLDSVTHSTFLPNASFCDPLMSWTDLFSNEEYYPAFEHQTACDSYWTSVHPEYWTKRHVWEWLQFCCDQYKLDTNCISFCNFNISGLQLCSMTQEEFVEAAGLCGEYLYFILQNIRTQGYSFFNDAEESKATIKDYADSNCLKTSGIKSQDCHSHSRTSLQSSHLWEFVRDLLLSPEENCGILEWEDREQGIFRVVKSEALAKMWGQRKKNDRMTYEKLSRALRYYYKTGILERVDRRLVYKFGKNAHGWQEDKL
Method in brief: as §1

ETV3 = molecular target: T8, ETV3 (Homo sapiens, UniProt P41162-2 1-143); conditions: protein: recombinant; tags: N-terminal GST; dsDNA, one strand shown
T8 sequence: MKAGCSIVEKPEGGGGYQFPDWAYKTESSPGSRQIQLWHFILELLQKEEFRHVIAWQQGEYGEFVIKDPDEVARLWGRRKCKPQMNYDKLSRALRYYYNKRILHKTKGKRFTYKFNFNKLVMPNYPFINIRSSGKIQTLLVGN
Method in brief: as §1

FEV = molecular target: T9, FEV (Homo sapiens, UniProt Q99581 1-238); conditions: protein: recombinant; tags: N-terminal GST; dsDNA, one strand shown
T9 sequence: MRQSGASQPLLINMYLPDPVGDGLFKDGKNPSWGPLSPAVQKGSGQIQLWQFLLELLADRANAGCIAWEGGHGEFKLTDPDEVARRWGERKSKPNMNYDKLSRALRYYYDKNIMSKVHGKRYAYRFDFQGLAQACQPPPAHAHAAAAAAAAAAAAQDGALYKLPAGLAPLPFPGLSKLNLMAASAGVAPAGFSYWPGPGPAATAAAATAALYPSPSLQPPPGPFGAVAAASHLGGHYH
Method in brief: as §1

ERF = molecular target: T10, ERF (Homo sapiens, UniProt P50548 1-548); conditions: protein: recombinant; tags: N-terminal GST; dsDNA, one strand shown
T10 sequence: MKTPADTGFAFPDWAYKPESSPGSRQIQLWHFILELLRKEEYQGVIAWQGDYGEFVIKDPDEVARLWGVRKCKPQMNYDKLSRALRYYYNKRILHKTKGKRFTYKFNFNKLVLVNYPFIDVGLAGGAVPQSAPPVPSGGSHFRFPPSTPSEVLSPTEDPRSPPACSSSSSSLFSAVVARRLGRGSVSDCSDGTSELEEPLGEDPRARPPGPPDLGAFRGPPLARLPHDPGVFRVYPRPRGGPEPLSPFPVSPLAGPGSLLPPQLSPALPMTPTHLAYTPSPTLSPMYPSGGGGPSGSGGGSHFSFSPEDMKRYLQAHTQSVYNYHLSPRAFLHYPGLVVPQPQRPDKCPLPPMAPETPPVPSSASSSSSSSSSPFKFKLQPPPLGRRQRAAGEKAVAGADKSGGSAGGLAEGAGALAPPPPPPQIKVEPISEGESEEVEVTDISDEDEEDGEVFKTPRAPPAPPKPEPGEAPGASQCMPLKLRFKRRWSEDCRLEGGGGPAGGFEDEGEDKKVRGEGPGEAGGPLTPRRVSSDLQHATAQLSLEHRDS
Method in brief: as §1

SPDEF = molecular target: T11, SPDEF (Homo sapiens, UniProt O95238 1-335); conditions: protein: recombinant; tags: N-terminal GST; dsDNA, one strand shown
T11 sequence: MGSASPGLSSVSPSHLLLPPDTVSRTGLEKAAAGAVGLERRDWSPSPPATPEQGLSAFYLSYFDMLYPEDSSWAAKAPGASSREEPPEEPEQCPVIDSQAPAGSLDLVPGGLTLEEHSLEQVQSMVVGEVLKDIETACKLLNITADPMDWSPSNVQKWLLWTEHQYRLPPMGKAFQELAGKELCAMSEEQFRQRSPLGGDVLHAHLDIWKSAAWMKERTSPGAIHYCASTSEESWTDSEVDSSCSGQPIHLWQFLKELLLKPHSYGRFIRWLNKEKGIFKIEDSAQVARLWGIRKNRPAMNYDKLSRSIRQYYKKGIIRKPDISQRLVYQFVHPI
Method in brief: as §1

ETV6 = ETV6 (Homo sapiens, UniProt P41212 1-452); conditions: protein: recombinant; tags: N-terminal GST; dsDNA, one strand shown
Method in brief: as §1

ETV1, sequence (P50549 whole entry): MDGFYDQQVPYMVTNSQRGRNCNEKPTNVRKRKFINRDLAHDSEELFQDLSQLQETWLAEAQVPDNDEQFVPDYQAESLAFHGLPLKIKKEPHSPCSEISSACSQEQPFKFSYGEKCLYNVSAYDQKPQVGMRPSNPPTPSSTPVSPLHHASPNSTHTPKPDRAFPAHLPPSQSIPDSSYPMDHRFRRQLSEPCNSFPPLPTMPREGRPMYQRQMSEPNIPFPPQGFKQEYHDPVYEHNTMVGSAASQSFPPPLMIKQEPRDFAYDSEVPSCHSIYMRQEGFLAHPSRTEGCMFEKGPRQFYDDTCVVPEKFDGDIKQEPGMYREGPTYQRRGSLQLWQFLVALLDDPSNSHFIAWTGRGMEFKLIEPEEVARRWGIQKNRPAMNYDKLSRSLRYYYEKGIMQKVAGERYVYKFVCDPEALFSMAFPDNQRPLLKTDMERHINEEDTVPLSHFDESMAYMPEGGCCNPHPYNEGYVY
ELF4, sequence (Q99607 whole entry): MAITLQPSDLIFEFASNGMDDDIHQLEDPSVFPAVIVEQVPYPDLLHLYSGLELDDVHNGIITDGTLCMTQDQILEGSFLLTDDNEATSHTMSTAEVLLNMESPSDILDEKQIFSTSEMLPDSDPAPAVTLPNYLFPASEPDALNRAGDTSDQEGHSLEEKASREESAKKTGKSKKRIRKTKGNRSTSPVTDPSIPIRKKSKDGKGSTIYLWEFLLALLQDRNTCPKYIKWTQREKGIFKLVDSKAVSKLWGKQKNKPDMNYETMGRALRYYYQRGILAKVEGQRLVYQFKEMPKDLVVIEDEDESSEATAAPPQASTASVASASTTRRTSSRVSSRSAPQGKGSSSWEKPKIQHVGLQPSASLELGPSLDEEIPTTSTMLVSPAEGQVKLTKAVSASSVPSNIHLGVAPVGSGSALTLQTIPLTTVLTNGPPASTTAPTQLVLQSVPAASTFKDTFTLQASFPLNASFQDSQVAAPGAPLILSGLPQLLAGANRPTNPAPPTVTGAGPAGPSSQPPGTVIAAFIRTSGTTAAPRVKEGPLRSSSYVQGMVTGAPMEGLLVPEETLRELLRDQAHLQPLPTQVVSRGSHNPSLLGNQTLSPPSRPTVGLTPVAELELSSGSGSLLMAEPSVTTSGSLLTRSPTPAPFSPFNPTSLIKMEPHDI
HSF1, sequence (Q00613 whole entry): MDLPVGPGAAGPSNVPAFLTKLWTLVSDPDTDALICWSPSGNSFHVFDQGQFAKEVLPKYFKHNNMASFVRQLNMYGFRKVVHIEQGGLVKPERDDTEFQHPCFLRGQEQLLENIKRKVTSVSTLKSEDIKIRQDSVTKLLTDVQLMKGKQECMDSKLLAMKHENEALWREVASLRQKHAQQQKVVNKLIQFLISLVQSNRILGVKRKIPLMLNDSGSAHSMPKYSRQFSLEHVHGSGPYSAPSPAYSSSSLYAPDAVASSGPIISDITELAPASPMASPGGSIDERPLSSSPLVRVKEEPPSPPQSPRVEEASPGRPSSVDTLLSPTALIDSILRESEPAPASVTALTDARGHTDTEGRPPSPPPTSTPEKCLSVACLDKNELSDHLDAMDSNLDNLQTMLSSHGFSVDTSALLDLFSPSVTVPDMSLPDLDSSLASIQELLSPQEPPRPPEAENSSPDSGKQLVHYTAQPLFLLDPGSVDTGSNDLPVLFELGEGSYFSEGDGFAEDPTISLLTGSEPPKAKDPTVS
ETV5, sequence (P41161 whole entry, the tested form may be a part): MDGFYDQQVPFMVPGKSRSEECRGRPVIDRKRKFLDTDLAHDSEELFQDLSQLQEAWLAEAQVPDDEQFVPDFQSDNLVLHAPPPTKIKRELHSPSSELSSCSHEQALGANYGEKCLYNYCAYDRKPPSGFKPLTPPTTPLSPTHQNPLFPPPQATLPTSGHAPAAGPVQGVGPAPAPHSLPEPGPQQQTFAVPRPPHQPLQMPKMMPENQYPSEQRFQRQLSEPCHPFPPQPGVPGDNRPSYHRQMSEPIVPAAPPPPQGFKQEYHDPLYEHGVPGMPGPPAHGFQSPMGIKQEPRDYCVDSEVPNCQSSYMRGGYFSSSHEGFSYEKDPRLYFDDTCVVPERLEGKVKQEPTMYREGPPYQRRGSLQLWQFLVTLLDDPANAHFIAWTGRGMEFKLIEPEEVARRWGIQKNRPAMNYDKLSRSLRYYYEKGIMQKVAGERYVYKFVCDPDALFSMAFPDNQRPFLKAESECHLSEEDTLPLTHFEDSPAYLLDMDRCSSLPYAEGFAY
CRX, sequence (O43186 whole entry): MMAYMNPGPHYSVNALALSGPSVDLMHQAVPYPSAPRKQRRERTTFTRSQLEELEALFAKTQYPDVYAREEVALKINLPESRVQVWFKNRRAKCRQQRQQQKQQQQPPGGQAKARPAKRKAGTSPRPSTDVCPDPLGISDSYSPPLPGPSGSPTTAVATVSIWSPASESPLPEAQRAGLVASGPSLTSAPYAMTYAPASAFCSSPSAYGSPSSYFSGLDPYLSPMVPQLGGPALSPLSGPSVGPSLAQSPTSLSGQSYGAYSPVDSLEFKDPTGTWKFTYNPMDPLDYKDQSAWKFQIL
ETV6, sequence (P41212 whole entry): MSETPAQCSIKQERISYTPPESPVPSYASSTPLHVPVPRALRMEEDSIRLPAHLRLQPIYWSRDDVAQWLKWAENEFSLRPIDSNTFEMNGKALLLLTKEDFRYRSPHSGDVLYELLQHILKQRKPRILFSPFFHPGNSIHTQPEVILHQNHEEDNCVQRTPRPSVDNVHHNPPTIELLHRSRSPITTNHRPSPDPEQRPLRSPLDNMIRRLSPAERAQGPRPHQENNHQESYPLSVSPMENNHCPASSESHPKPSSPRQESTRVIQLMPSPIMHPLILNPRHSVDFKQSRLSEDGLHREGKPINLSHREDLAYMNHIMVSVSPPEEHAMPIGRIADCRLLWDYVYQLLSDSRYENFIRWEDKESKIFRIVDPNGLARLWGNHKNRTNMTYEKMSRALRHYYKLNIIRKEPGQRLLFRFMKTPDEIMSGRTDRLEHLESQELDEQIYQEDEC

Row | Sequence | binding signal (ETV5) | binding signal (HSF1) | binding signal (SPIC) | binding signal (ELF4) | binding signal (ELK4) | binding signal (ELF3) | binding signal (CRX) | binding signal (ETV1) | binding signal (ETV3L) | binding signal (ETS2) | binding signal (ETV7) | binding signal (ELF5) | binding signal (ETV3) | binding signal (FEV) | binding signal (ERF) | binding signal (SPDEF) | binding signal (ETV6)
1 | TCATGA | 1.08 fold enrichment (6-mer frequency, TF over GST control) | 1.06 fold enrichment (6-mer frequency, TF over GST control) | 1.07 fold enrichment (6-mer frequency, TF over GST control) | 1.06 fold enrichment (6-mer frequency, TF over GST control) | 1.03 fold enrichment (6-mer frequency, TF over GST control) | 1 fold enrichment (6-mer frequency, TF over GST control) | 1.07 fold enrichment (6-mer frequency, TF over GST control) | 1.14 fold enrichment (6-mer frequency, TF over GST control) | 1.03 fold enrichment (6-mer frequency, TF over GST control) | 1.04 fold enrichment (6-mer frequency, TF over GST control) | 1 fold enrichment (6-mer frequency, TF over GST control) | 1.05 fold enrichment (6-mer frequency, TF over GST control) | 1.06 fold enrichment (6-mer frequency, TF over GST control) | – | – | – | –
2 | TCCCGA | 1.37 fold enrichment (6-mer frequency, TF over GST control) | 2.34 fold enrichment (6-mer frequency, TF over GST control) | 1.36 fold enrichment (6-mer frequency, TF over GST control) | 1.25 fold enrichment (6-mer frequency, TF over GST control) | 1.42 fold enrichment (6-mer frequency, TF over GST control) | 1.26 fold enrichment (6-mer frequency, TF over GST control) | 1.59 fold enrichment (6-mer frequency, TF over GST control) | 1.29 fold enrichment (6-mer frequency, TF over GST control) | 1.21 fold enrichment (6-mer frequency, TF over GST control) | 1.29 fold enrichment (6-mer frequency, TF over GST control) | 1.35 fold enrichment (6-mer frequency, TF over GST control) | 1.52 fold enrichment (6-mer frequency, TF over GST control) | 1.26 fold enrichment (6-mer frequency, TF over GST control) | 1.31 fold enrichment (6-mer frequency, TF over GST control) | 1.34 fold enrichment (6-mer frequency, TF over GST control) | 1.37 fold enrichment (6-mer frequency, TF over GST control) | 1.22 fold enrichment (6-mer frequency, TF over GST control)
3 | GTGCTA | 1.16 fold enrichment (6-mer frequency, TF over GST control) | 1.07 fold enrichment (6-mer frequency, TF over GST control) | 1.17 fold enrichment (6-mer frequency, TF over GST control) | 1.07 fold enrichment (6-mer frequency, TF over GST control) | 1.08 fold enrichment (6-mer frequency, TF over GST control) | 1.12 fold enrichment (6-mer frequency, TF over GST control) | – | 1.1 fold enrichment (6-mer frequency, TF over GST control) | 1.04 fold enrichment (6-mer frequency, TF over GST control) | 1.13 fold enrichment (6-mer frequency, TF over GST control) | 1 fold enrichment (6-mer frequency, TF over GST control) | – | 1.11 fold enrichment (6-mer frequency, TF over GST control) | 1.11 fold enrichment (6-mer frequency, TF over GST control) | 1.02 fold enrichment (6-mer frequency, TF over GST control) | 1.12 fold enrichment (6-mer frequency, TF over GST control) | –

Source: article PMC7862700, “An all-to-all approach to the identification of sequence-specific readers for epigenetic DNA modifications on cytosine”
